Screening results (PubChem BioAssay)
A selection: hits, their analogues and other compounds. The true share with any hit is near 6.2%.
HCMV antiviral: qHTS Assay for inhibitors of the human cytomegalovirus (HCMV); HFF cells, HCMV-luciferase reporter, 72 h; hits give low values; activity change, negative = inhibition, % at 57.5 µM; 410,000 tested, 4.5% active; AID 1259415, 2018; in the data active = activity change below about -60%; inconclusive = no clear call, values can overlap the other calls; inactive = above about -39%; also: % is scaled to controls: 0 for no effect and ±100 for the full control effect
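After 16 h attachment at 37C, HFF cells received test compound and HCMV-luciferase (1 PFU/cell); reporter luminescence read 72 h later, data normalized against buffer-only and known inhibitor Salinomycin.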
MARV entry inh: qHTS for inhibitors of binding or entry into cells for Marburg Virus; Marburg virus pseudotyped entry inhibition, cell reporter; AID 540276, 2011; 300,000 tested, 1.8% active; Potency, µM (titrated, usually from 37.8 µM), for inactives: at the top dose activity change, negative = inhibition, usual class: inhibitors; calls by dose curve; tested in HEK293 cells; also: potency is read from the fitted curve at half-maximal effect; % is scaled to controls: 0 for no effect and ±100 for the full control effect
Lassa entry inh: qHTS for Inhibitors of binding or entry into cells for Lassa Virus; Lassa virus pseudotype entry inhibition, cell reporter; Potency, µM (doses to about 37.9 µM), without a hit: top-dose activity change, negative = inhibition, most hits filed as inhibitors; 300,000 tested, 1.2% active; calls by dose curve; tested in HEK293 cells; also: potency is read from the fitted curve at half-maximal effect; % is scaled to controls: 0 for no effect and ±100 for the full control effect; nearly all actives have a fitted effect of over 50% in size
FMDV inh: High Throughput Screening for Foot and Mouth Disease Virus Antivirals; FMDV antiviral cell-based qHTS; Potency, µM (highest dose often 57.9 µM), for the others: top-dose activity change, negative = inhibition, usual class: inhibitors; 410,000 tested, 1.2% active; AID 1159524, 2015; calls by dose curve; tested in HEK293T cells; also: read-out not given here; potency is read from the fitted curve at half-maximal effect; % is scaled to controls: 0 for no effect and ±100 for the full control effect; nearly all actives have a fitted effect of over 45% in size
HeLa G2M arrest: Cell cycle validation with wells to cells screening paradigm | 25 tested, 60% active | HeLa cell cycle G2/M arrest, Hoechst DNA content imaging | shares compounds with MARV entry inh | Potency, µM, hits mostly inhibitors
WI-38 tox: High Content Assay for Compounds that inhibit the Assembly of the Perinucleolar Compartment: WI-38 Cytotoxicity; Potency, µM (series often up to 46.1 µM), without a hit: top-dose activity change, negative = cytotoxicity, actives largely listed as inhibitors; 120 tested, under 10 active; WI-38 normal lung fibroblasts, ATPLite luminescence ATP viability, 24 h; shares compounds with MARV entry inh
PNC assembly inh: High Content Assay for Compounds that inhibit the Assembly of the Perinucleolar Compartment: Confirmation of PNC Inhibition | AID 2730, 2010 | Potency, µM (doses to about 46.1 µM), without a hit: at the top dose activity, negative = PNC inhibition, most hits filed as inhibitors | shares compounds with MARV entry inh | PC3M PTB-GFP, PNC prevalence imaging, 16 h | 120 tested, 50% active
PC3M caspase: High Content Assay for Compounds that inhibit the Assembly of the Perinucleolar Compartment: PC3M Caspase 3/7 Activation; shares compounds with MARV entry inh; activity change, positive = activation, % at 46.1 µM; PC3M-GFP caspase 3/7 activation, luminescence, 24 h; 120 tested, under 10 active; AID 2731, 2010
Active calls of the source: *; ? = inconclusive; . = no result shown; ! = not confirmed by another sample; [ ] = another dose, or the depositor's remark. Unless noted, calls follow the shape of the dose curve; as a rule, active = well fitted curve in the direction sought with a large enough effect; inconclusive = small, poorly fitted or top-dose-only effect, or another doubt; inactive = no such curve, though single readings can be large; an effect the other way counts as inactive or inconclusive.

SMILES	HCMV antiviral	MARV entry inh	Lassa entry inh	FMDV inh	WI-38 tox	PNC assembly inh	PC3M caspase	others
CCOC(=O)Cn1c(-c2nonc2NC(=O)c2ccccc2F)nc2ccccc21	-98.0*	0.282µM*	0.282µM*	-16.6%	?	4.47µM*	1.2
CCOC(=O)c1[nH]c(C)c(C(=O)OCC(=O)N(Cc2ccccc2)C(C)C)c1C	-21.2	.	.	0.0%	.	.	.
Cc1ccc(OCC(=O)c2cc(C)c(C)cc2C)c([N+](=O)[O-])n1	67.2	-0.8%	-5.1%	-17.8%	.	.	.
CCOC(=O)c1ccc(S(=O)(=O)N2CCC(C(=O)N3CCN(c4ccccc4OC)CC3)CC2)cc1	3.7	-19.3%	-12.7%	-28.3%	.	.	.
CCOc1ccc(NC2CCCCC2NS(=O)(=O)c2ccccc2)cc1 (stereo not given)	3.4	.	.	-9.5%	.	.	.
O=C1C(Nc2ccccc2)=C/C(=N/S(=O)(=O)c2cccs2)c2ccccc21	.	4.11µM*	?	?	28.2µM*	?	?
Cc1cc(=O)[nH]c(N=N/C(=N/Nc2ccccc2C)c2ccccc2)n1	-85.8*	0.794µM*	3.98µM*	-9.0%	-6.9%	?	-8.4
O=c1[nH]cnc2c1C(c1ccccc1[N+](=O)[O-])c1c(nc[nH]c1=O)O2	57.4	1.0%	-6.0%	-14.6%	?	-21.5%	1.2
Cc1cc(C(=O)Cn2nnc3ccccc3c2=O)c(C)n1-c1ccccc1F	-86.9*	3.16µM*	1.12µM*	?	14.1µM*	4.47µM*	-18.8
Nc1nc(N)c2nc(-c3ccccc3)c(N)nc2n1	?	2.82µM*!	?	-20.8%	.	.	.	HeLa G2M arrest=10*
COc1ccc(OC)c(-c2csc(NC(=O)Cc3ccccc3)n2)c1	22.9	?	?	26.5%	.	.	.
COc1ccc(C(=O)Nc2nc3c(s2)CCCC3)cc1S(=O)(=O)N1CCCc2ccccc21	-65.7*	?	?	16.1%	25.9%	5.01µM*	-1.8
CCOCCCn1c(SCC(=O)NC2CCCC2)nc2ccccc2c1=O	-27.5	.	.	-8.8%	.	.	.
O=C(NCCc1nnc2ccc(NCC3CCCO3)nn12)c1ccccc1 (stereo not given)	128.9	14.3%[46.1 µM]	.	7.4%	.	.	.
C=CCn1c(O)c(N=Nc2ccccc2O)c2ccccc21	7.9	.	.	-23.6%	.	.	.
C[C@]12Cc3cn4c(nc3C=C1CCC1C2CC[C@@]2(C)[C@H]1CC[C@@]2(O)C#N)nc1ccccc14 (stereo not given in full)	.	10µM*	5.17µM*	.	.	.	.	HeLa G2M arrest=?
N#CC1=C(N)N2C(=C(C#N)C13CCCC3)Nc1ccccc12	-2.9	-23.1%[46.1 µM]	12.3%	9.5%	.	.	.
C#CCn1c(S(=O)(=O)Cc2ccc(F)cc2)nc(-c2ccccc2)c1-c1ccccc1	-97.3*	0.92µM*	3.66µM*	?	-24.2%	7.94µM*	-3.4
C/C(=N\NC(=O)c1c[nH]c2ccccc12)c1ccc2c(c1)OCO2	3.7	.	.	35.2%	.	.	.
O=C(CN1CCCCC1)N1c2ccccc2CCc2ccccc21	-13.9	?	-0.4%	?	.	.	.
Clc1ccc(OCCn2ccnc2)cc1Cl	20.8	-10.1%[46.1 µM]	?	-7.0%	.	.	.
CSc1nc2ccc(NC(=O)c3ccco3)cc2s1	-15.6	?	-5.2%	-4.6%	.	.	.
COc1ccc(N2CCN(CC(=O)Nc3ccccc3C(=O)NCc3ccccc3)CC2)cc1	13.9	.	.	?	.	.	.
C#CCN(C[C@@H]1[C@@H](OC(=O)NC2CC2)[C@@H](OC(=O)NC2CC2)Cn2c(=O)n(CCCCCC)c(=O)n21)S(=O)(=O)c1ccc(C)cc1	-8.4	.	.	?	.	.	.
COc1cc(C(=O)Oc2ccccc2/C=N/NC(=O)c2ccc(Cl)cc2)cc(OC)c1OC	-99.3*	11.6µM*	11.2µM*	6.5%	?	?	-3.0
SMILES	HCMV antiviral	MARV entry inh	Lassa entry inh	FMDV inh	WI-38 tox	PNC assembly inh	PC3M caspase	others
Cc1ccc2sc(N3CCN(C(=O)CCS(=O)(=O)c4ccc(F)cc4)CC3)nc2c1C	-37.2	.	13.2%[46.1 µM]	?	.	.	.
CC(C)c1ccc(S(=O)(=O)/N=C2/C=C(Sc3ncn[nH]3)C(=O)c3ccccc32)cc1	.	?	?	22.4µM*	-4.3%	?	-4.2
O=[N+]([O-])c1cc(/C=N/Nc2nc3ccccc3[nH]2)c(O)cc1O	-98.8*	8.91µM*	10µM*	6.1%	-16.2%	28.2µM*	-23.3
C=CCNC(=S)N/N=C(\C)c1ccccn1	-102.5*	0.259µM*	0.206µM*	?	-26.5%	5.01µM*	-2.8
Cc1ccc(NC2=C/C(=N/S(=O)(=O)c3cccs3)c3ccccc3C2=O)cc1	-102.0*	4.61µM*	4.11µM*	7.94µM*	31.6µM*	25.1µM*	?
O=C(Cc1c[nH]c2ccccc12)N/N=C/c1ccccc1O	-26.5	.	.	78.7%	.	.	.
Nc1cccc2nc3ccccc3cc12	.	.	.	-13.9%	-17.4%	?	?
Cc1ccc(C(C)C)c(OCc2ccc(C(=O)N/N=C/c3ccc(O)cc3O)cc2)c1	-96.7*	6.31µM*	?	0.0%	-6.7%	?	-1.9
O=C(Cc1coc2ccc3ccccc3c12)Nc1nnc(C2CC2)s1	-77.4*	?	2.51µM*	-18.1%	-7.2%	7.94µM*	1.1
Clc1cc2c(cc1/C=N/Nc1nc(N3CCOCC3)nc(N3CCOCC3)n1)OCO2	3.2	-18.2%[46.1 µM]	0.6%[46.1 µM]	-23.5%	.	.	.
COc1ccc(NC(=O)N(Cc2cc3cc(C)ccc3[nH]c2=O)CC2CCCO2)cc1 (stereo not given)	6.4	.	.	-20.7%	.	.	.
COc1cc(NC(=S)NC(=O)c2ccc(C(C)(C)C)cc2)ccc1NC(=O)c1cccs1	-96.8*	?	1.03µM*	-12.0%	-9.9%	3.98µM*	1.3
Cc1ccccc1C(=O)NNC(=S)Nc1cccc(C(F)(F)F)c1	-13.1	?	?	13.1%	-3.3%	-19.7%	-6.6
Cc1cccc(C)c1-n1nnnc1C(c1ccccc1)N1CCN(C/C=C/c2ccccc2)CC1 (stereo not given)	-27.7	.	.	-0.1%	.	.	.
O=C(C[n+]1cc(-c2ccc(F)cc2)n2c1CCC2)Nc1nc(-c2ccc(F)cc2)cs1	118.8	13.3%	15.7%	-13.5%	.	.	.
O=C(N/N=C/c1c(O)ccc2ccccc12)c1cccc(C(F)(F)F)c1	-105.0*	2.59µM*	?	?	-18.4%	?	7.6
COc1ccc(-c2cc(C#N)nc(N3CCN(C)CC3)n2)cc1	-24.0	?	14.1%	-17.3%	21.6%	?	-7.7
CC(=O)Nc1cccc(Oc2ncnc3scc(-c4ccc(C)cc4)c23)c1	-66.3*	-17.8%	?	?	27.0%	-1.2%	-4.7
